Compound activity deposited in PubChem BioAssay by National Center for Advancing Translational Sciences (NCATS).
FLuc modulator = firefly luciferase modulation, counter-screen for miR-21 project; P08659; AID 588342; purified FLuc, Km substrates, luminescence inhibition; 360,000 tested, 6.9% active; Potency, µM (doses to about 57.5 µM), for inactives: top-dose activity change, negative = inhibition, usual class: inhibitors;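 further: plate controls were vehicle for no effect and reference inhibitor for full effect; nearly all actives have a fitted effect of over 55% in size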
Target sequence (P08659 whole entry, looked up): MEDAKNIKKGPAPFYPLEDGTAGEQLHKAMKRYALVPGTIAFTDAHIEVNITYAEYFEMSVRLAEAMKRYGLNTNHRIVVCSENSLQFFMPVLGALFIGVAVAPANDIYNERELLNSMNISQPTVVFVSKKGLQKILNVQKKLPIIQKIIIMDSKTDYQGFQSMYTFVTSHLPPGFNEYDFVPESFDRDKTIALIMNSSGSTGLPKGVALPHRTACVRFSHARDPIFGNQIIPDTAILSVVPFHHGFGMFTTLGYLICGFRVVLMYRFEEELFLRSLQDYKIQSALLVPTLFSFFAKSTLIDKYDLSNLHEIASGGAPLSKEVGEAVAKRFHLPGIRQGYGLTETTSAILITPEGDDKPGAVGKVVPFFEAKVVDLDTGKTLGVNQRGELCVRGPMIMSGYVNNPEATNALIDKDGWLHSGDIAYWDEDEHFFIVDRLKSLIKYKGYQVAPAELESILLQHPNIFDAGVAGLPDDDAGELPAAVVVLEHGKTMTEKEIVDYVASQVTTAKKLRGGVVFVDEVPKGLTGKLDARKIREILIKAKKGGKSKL
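Purified P. pyralis luciferase, 10 nM final, with Km-level 10 uM D-luciferin and 10 uM ATP in 50 mM Tris acetate pH 7.5, 10 mM Mg acetate, 0.01% Tween-20, 0.05% BSA; 6-point qHTS titration about 60 µM downward; luminescence read.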
NPC1 prom act = NPC1 promoter activation; Huh7 NPC1 promoter luciferase reporter, 24 h; Potency, µM (highest dose often 9.22 µM), without a hit: at the highest dose activation, actives largely listed as activators; 320,000 tested, 2.4% active; further: % of control where 0% means no effect; nearly all actives have a fitted effect of over 60% in size
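Stable NPC1-promoter luciferase Huh7 line; cpd (DMSO) 24 h, 37 °C, 5% CO2; Amplite luciferase reagent 10 min RT; luminescence readout. qHTS format.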
ELG1 genotoxic = inducers of genotoxicity in HEK293T ELG1-luciferase cells; HEK293T ELG1-luciferase reporter, luminescence, 16 h; Potency, µM (top dose mostly 46 µM), for the others: at the highest dose activity change, positive = activation, most hits filed as activators; 330,000 tested, 1.3% active; AID 504466; further: % of control where 0% means no effect; nearly all actives have a fitted effect of over 60% in size
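Quantitative HTS format in 1536-well plates. HEK293T ELG1-luciferase reporter cells receive test compound and are incubated 16 hr at 37 °C, 5% CO2; ONE-Glo added, 30 min room temperature, then luminescence read.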
SMN2 splice enh = increases expression of the SMN2 splice variant; Potency, µM (top dose mostly 46.1 µM), for inactives: at the top dose activity change, positive = activation, hits mostly activators; 210,000 tested, 2.8% active; AID 1458; HEK293 SMN2-luciferase splicing reporter, luminescence, 30-36 h; further: % of control where 0% means no effect; nearly all actives have a fitted effect of over 55% in size
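HEK293 cells carry an SMN2 […]–luciferase reporter in which exon 7 inclusion puts luciferase in frame. Cells were plated 10-12 h before compound addition, then incubated 30-36 h at 37C. ONE-Glo luminescence was read; sodium butyrate at 4.5 mM final served as control.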
KinaseGlo FLuc = blocks Kinase-Glo luciferase, a counter-screen artifact. 200,000 tested, 0.28% active. Q27757. Kinase-Glo luciferase, ATP luminescence, 8 min. Potency, µM (titrated, usually from 38.3 µM), for the others: top-dose activity change, negative = inhibition, hits mostly inhibitors; further: on the % scale 0 is the no-effect control and ±100 the full control effect; nearly all actives have a fitted effect of over 60% in size
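Recombinant Kinase-Glo luciferase, 10 uM ATP (linear range), luciferin; imidazole pH 7.2 / KCl / MgCl2 / Tween / BSA buffer; 8 min RT; luminescence.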
Rab9 promoter act = Rab9 promoter activation; AID 485297; 320,000 tested, 2.8% active; Potency, µM (doses to about 9.22 µM), without a hit: top-dose activation, negative = inhibition, usual class: activators; Huh7 Rab9 promoter-luciferase reporter, luminescence, 24 h; further: % of control where 0% means no effect; nearly all actives have a fitted effect of over 60% in size
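Promoter activation is measured as luciferase luminescence in Huh7 cells stably transfected with a Rab9 promoter–luciferase construct, following 24 h compound exposure at 37 °C and 10 min reagent incubation at ambient temperature.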
Starred values were filed as active, the others as inactive; [ ] = remark or other dose. The list is not random: actives were taken first. Their share in the collection is about 7.5%. The call rests on the fitted dose curve; in most records, active means well fitted curve in the direction sought with a large enough effect; inconclusive means small, poorly fitted or top-dose-only effect, or another doubt; inactive means no such curve, though single readings can be large; an effect the other way counts as inactive or inconclusive. Potency means the concentration at half of the fitted maximal effect.

Results for Cc1[nH]c2ccccc2c1C(=O)/C=C\c1ccccc1Cl ?
FLuc modulator: 6.01µM*; NPC1 prom act: inconclusive; ELG1 genotoxic: inconclusive; SMN2 splice enh: inconclusive; KinaseGlo FLuc: -3.6%; Rab9 promoter act: inconclusive

How did Cc1ccc(NC(=O)C2CCN(S(=O)(=O)c3ccc4c(c3)CCCC(=O)N4)CC2)c(Cl)c1 do in these assays?
FLuc modulator: 1.4%

How did COC(=O)c1ccccc1NC(=O)c1cc(-c2ccc(Cl)cc2)on1 do in these assays?
FLuc modulator: 0.0%; SMN2 splice enh: -11.0%

How did CCOc1ccc(CC(=O)NC2CC(=O)N(c3ccc(C)c(C)c3)C2)cc1 (stereo unspecified) do in these assays?
FLuc modulator: -8.7%

Results for COc1cc(/C=C2\CCC(C3CCCC3)C2=O)ccc1OC(C)C (stereo unspecified) ?
FLuc modulator: 15.1µM*; NPC1 prom act: -4.6%; ELG1 genotoxic: 16.6%; Rab9 promoter act: -0.5%[1.84 µM]

Results for Cc1cc(/C=C(\C#N)C(=O)NCc2ccco2)c(C)n1-c1cccnc1 ?
FLuc modulator: 15.1µM*; NPC1 prom act: inconclusive; ELG1 genotoxic: inconclusive; Rab9 promoter act: inconclusive

What do the screens show for `CCSc1nnc(NC(=O)c2ccc(Br)s2)s1`?
FLuc modulator: 15.1µM*; NPC1 prom act: inconclusive; ELG1 genotoxic: inconclusive; SMN2 splice enh: inconclusive; KinaseGlo FLuc: 6.9%; Rab9 promoter act: inconclusive

How did O=C(c1ccc(Cl)cc1)c1cnc(-c2ccc(Cl)cc2)s1 do in these assays?
FLuc modulator: 1.7%; NPC1 prom act: 15.8%; ELG1 genotoxic: 6.5%; SMN2 splice enh: inconclusive; KinaseGlo FLuc: -4.3%; Rab9 promoter act: 25.3%

Results for Cc1ccc(C)c(Cn2c(=O)n(Cc3ccccc3)c(=O)c3c2c2cc(C)ccc2n3C)c1 ?
FLuc modulator: -0.1%

Results for CCNc1ncc2nc(-c3ccccc3)c(=O)n(C3CC3)c2n1 ?
SMN2 splice enh: -1.9%; KinaseGlo FLuc: -3.0%

Results for Cc1ccc(NC(=O)Cn2c(-c3nonc3N)nc3ccccc32)cc1C ?
FLuc modulator: -18.2%; SMN2 splice enh: 10µM*

Results for CC(C)(C)CC(=O)Nc1nnc(SCC(=O)Nc2ccccc2F)s1 ?
FLuc modulator: -12.1%; NPC1 prom act: -5.6%; ELG1 genotoxic: -17.5%; SMN2 splice enh: -14.6%; KinaseGlo FLuc: 0.1%; Rab9 promoter act: 0.6%

How did COc1ccc(-c2cn(-c3ccc(C)cc3)c(S(=O)(=O)CC(=O)Nc3ccccc3)n2)cc1 do in these assays?
FLuc modulator: inconclusive; SMN2 splice enh: 12.6µM*

Results for COC(=O)C1(CC(C)C)C=C2C(=C(C)C(=O)C2C)CN1 (stereo unspecified) ?
SMN2 splice enh: 3.1%; KinaseGlo FLuc: -2.6%

What do the screens show for `COc1ccc(/C=C/C(=O)NCCN=C2NS(=O)(=O)c3ccccc32)cc1`?
FLuc modulator: 15.1µM*; NPC1 prom act: -1.6%; ELG1 genotoxic: -4.7%; SMN2 splice enh: 7.9%; KinaseGlo FLuc: 1.2%; Rab9 promoter act: -9.5%

How did Cc1ccc2oc(/N=C(\N)NC(=O)C(C)(C)C)nc2c1 do in these assays?
FLuc modulator: 0.0757µM*; NPC1 prom act: -22.3%; ELG1 genotoxic: 7.2%; Rab9 promoter act: -29.9%

How did O=C1CCOc2cc(OCc3ccccc3)ccc21 do in these assays?
FLuc modulator: 1.51µM*; NPC1 prom act: 1µM*; ELG1 genotoxic: 10.3µM*; SMN2 splice enh: 2.24µM*; KinaseGlo FLuc: inconclusive; Rab9 promoter act: 1µM*

Results for Cc1csc(NC(=O)Cc2c(F)cccc2Cl)n1 ?
FLuc modulator: inconclusive; NPC1 prom act: 3.55µM*; ELG1 genotoxic: inconclusive; Rab9 promoter act: 3.16µM*
